GSTO1 counter: inhibitors of recombinant GSTO1, primary screen, counter-screen for RBBP9 inhibitor project, biochemical, fluorescence polarization | Glutathione S-transferase omega-1 (Homo sapiens), P78417 | activity-based probe fluorescence polarization | inhibition, % at 5.96 µM | actives 1.1% (n = 300,000) | AID 1974, 2009;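 active = inhibition above the campaign mean inhibition plus 3 SD, cut at about 35% in these data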;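 note: 0% = GSTO1-1 with DMSO and 100% = wells lacking GSTO1-1 enzyme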
Target sequence (P78417 whole entry, looked up): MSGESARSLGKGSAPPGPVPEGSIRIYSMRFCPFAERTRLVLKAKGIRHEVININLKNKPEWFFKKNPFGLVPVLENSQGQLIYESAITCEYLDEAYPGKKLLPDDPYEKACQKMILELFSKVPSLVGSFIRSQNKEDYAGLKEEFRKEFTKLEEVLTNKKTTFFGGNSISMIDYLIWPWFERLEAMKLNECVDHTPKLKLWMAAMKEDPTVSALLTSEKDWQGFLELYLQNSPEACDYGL
Fam108B counter: mouse Fam108B serine hydrolase inhibitors, primary screen, counter-screen for RBBP9 inhibitor project, biochemical, fluorescence polarization | recombinant Fam108B, FP-Rh probe fluorescence polarization | inhibition, % at 9.51 µM | actives 0.33% (n = 300,000);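 active = inhibition above the screen mean inhibition plus 3 SD, computed separately per campaign, cut at about 18% in these data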;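 note: inhibitors lower polarization as less probe binds the enzyme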
LYPLA1 inh: LYPLA1 inhibitors, primary screen, counter-screen for PME1 inhibitor project, biochemical, fluorescence polarization, FP-Rh probe ABPP; Acyl-protein thioesterase 1 (Homo sapiens), O75608; recombinant LYPLA1; inhibition, % at 5.9 µM; actives 0.16% (n = 320,000);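 active = inhibition above the mean of all tested compounds plus 3 SD, set per campaign, cut at about 14% in these data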;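 note: inhibitors block serine hydrolase probe labeling of LYPLA1 so polarization falls; 0% = enzyme with DMSO and 100% = wells lacking LYPLA1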
LYPLA2 inh: LYPLA2 inhibitors, primary screen, counter-screen for PME1 inhibitor project, biochemical, fluorescence polarization, FP-Rh probe ABPP. inhibition, % at 5.9 µM. recombinant LYPLA2. actives 0.38% (n = 320,000). Acyl-protein thioesterase 2 (Homo sapiens), O95372. AID 2177, 2009;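 active = inhibition above the screen-wide mean plus 3 SD, limit set per campaign, cut at about 26% in these data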;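 note: 0% = LYPLA2 with DMSO and 100% = wells lacking LYPLA2 enzyme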
PAD4 inh: human PAD4 inhibitors, primary screen, biochemical, fluorescence polarization, 1536-well format; Protein-arginine deiminase type-4 (Homo sapiens), Q9UM07; recombinant PAD4, RCA probe fluorescence polarization; inhibition, % at 6.36 µM; actives 0.41% (n = 330,000); AID 485272, 2010;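 active = percent inhibition above a cutoff equal to the mean of all tested compounds plus 3 SD, cut at about 15% in these data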;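 note: 0% = PAD4 with RCA probe and DMSO and 100% = probe without PAD4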
PME-1 inh: PME-1 inhibitors via competitive probe labeling, primary screen, biochemical, fluorescence polarization, FP-Rh probe, HTS; Protein phosphatase methylesterase 1 (Homo sapiens), Q9Y570; AID 2130, 2009; actives 0.53% (n = 320,000); inhibition, % at 5.9 µM; recombinant PME-1;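 active = inhibition above the campaign mean of all compounds plus 3 SD, cut at about 26% in these data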;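 note: competitive labeling of PME-1 active site by serine hydrolase directed probe; 0% = PME-1 with DMSO and 100% = wells lacking PME-1 enzyme; inhibitors block probe labeling so polarization falls and inhibition rises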
Target sequence (Q9Y570 whole entry, looked up): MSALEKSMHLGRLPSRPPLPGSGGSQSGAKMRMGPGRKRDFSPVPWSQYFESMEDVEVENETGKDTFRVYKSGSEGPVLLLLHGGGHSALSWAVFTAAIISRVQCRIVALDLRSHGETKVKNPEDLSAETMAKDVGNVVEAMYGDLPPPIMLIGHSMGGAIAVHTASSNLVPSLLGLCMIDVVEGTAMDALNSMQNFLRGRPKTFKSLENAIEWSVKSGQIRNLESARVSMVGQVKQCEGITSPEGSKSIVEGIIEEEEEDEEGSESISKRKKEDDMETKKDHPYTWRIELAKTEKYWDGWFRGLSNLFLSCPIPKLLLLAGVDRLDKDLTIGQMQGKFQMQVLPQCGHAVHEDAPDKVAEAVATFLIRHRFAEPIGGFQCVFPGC
LYPLA1 conf: LYPLA1 inhibitors, retest, confirmation, counter-screen for PME1 inhibitor project, biochemical, fluorescence polarization, FP-Rh probe ABPP | shares compounds with LYPLA1 inh | recombinant LYPLA1 | inhibition, % at 5.9 µM | actives 69% (n = 480);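 active = mean inhibition across replicates above the hit cutoff set in the primary screen, cut at about 15% in these data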;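 note: loss of FP-Rh probe labeling of LYPLA1 seen as lower polarization; 0% = LYPLA1 with DMSO and 100% = wells lacking LYPLA1 enzyme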
LYPLA2 conf: LYPLA2 inhibitors, retest, confirmation, counter-screen for PME1 inhibitor project, biochemical, fluorescence polarization, FP-Rh probe ABPP; shares compounds with LYPLA2 inh; actives 72% (n = 1,100); recombinant LYPLA2; inhibition, % at 5.9 µM; AID 2232, 2010;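 active = mean inhibition across replicates above the hit cutoff set in the primary screen, cut at about 26% in these data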;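 note: blocked labeling of the enzyme by serine hydrolase FP-Rh probe lowers polarization; 0% = enzyme with DMSO and 100% = wells lacking LYPLA2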
LYPLA2 ABPP: LYPLA2 inhibitors in proteome, late-stage follow-up, gel-based competitive ABPP, fluorescence, assay provider. shares compounds with LYPLA2 inh. rhLYPLA2 in mouse brain proteome, gel ABPP FP-Rh. inhibition, % at 20 µM. actives 30% (n = 150). AID 652029, 2013;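 active = inhibition of LYPLA2 enzyme probe labeling above about 50%, limit read from the data; inactive = inhibition below that limit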;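 note: loss of FP-Rh probe labeling of the LYPLA2 gel band measured as band density; 0% = DMSO only control band and 100% = blank gel background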
Starred values were filed as active, the others as inactive; / = no result shown. This is a sample that favours compounds with a hit; in the whole collection about 1.7% have one here.

SMILES	GSTO1 counter	Fam108B counter	LYPLA1 inh	LYPLA2 inh	PAD4 inh	PME-1 inh	LYPLA1 conf	LYPLA2 conf	others
O=C(/C=C/c1ccc(Br)cc1)N1CCN(c2cccc(C(F)(F)F)c2)CC1	-2	1	46*	78*	-4	0	49*	63*
O=C(CCCCCN1C(=O)c2ccccc2C1=O)Nc1ccc(S(=O)(=O)N2CCCCC2)cc1	4	-8	26*	42*	-6	4	30*	41*
CC(NC(=O)COc1ccccc1)C1COc2ccccc2O1 (centres undefined)	5	7	-1	-2	-1	3	/	/
O=C1[C@@H]2Cc3c([nH]c4ccccc34)CN2C(=O)CN1CCCCCO	-6	-3	-1	30*	3	-11	/	20
O=C(NC(=S)N1CCN(c2ccc(C(F)(F)F)cc2[N+](=O)[O-])CC1)c1cccs1	6	3	-1	36*	0	-5	/	30*
O=C(COC(=O)c1ccc2ccccc2n1)NC1CCCCC1	/	/	-2	4	1	-1	/	/
O=C1Cc2ccccc2C(c2ccc(Br)cc2)N1 (centres undefined)	8	-2	22*	30*	-1	-1	29*	27*
NS(=O)(=O)c1ccc(CCNC(=O)c2ccc(Cl)s2)cc1	0	-4	1	7	5	-9	/	/
O=C1C2CCCN2C(=O)N1CCCCN1CCN(c2cccc(Cl)c2)CC1 (centres undefined)	0	1	1	39*	-1	-2	/	36*
COc1ccc(N2CCN(C(=O)CNC(=O)c3nn(-c4ccc(OC)cc4)c(=O)c4ccccc34)CC2)cc1	4	-1	22*	55*	-2	1	16*	60*	LYPLA2 ABPP=43
COC(=O)CCCC1=CC2=CC(=O)C(C)(OC(=O)CCc3ccccc3)C(=O)C2=CO1 (centres undefined)	14	-6	4	-9	6	4	/	/
Nc1cccc2nc3ccccc3cc12	5	-3	-2	-4	-5	-32	/	/
COc1ccc(/C(=C/Nc2cccc(Br)c2)C(C)=O)cc1OC	-3	0	2	-1	-4	-1	/	/
COc1ccc(-c2nc(CCl)cs2)cc1OC	28	0	-2	1	5	-12	/	/
CN1C(=O)CC(c2ccco2)Sc2ccccc21 (centres undefined)	-5	0	-1	-2	-1	0	/	/
COc1ccc(OC)c(-c2cc(C(=O)Nc3c(C)nn(Cc4ccccc4Cl)c3C)no2)c1	-6	-9	-2	40*	-6	-5	/	29*
Nc1nc(NCc2ccco2)nc(N2CCN(Cc3ccccc3)CC2)c1[N+](=O)[O-]	-11	0	29*	48*	10	5	42*	48*
COc1ccc(-n2nc(C(=O)NCC(=O)N3CCN(Cc4ccccc4)CC3)c3ccccc3c2=O)cc1OC	-2	5	20*	38*	0	-5	45*	64*
COc1ccc(N2CCN(C(=O)C3CCC(Cn4c(=S)[nH]c5ccccc5c4=O)CC3)CC2)cc1 (centres undefined)	1	-1	40*	83*	-2	-4	43*	84*
Cc1cccc(OCC(=O)N(C)CCc2ccccn2)c1	-4	-3	-1	-3	0	-2	/	/
CC(=O)NCCNC(=O)C1CCC(CNc2nc(=S)[nH]c3ccccc23)CC1 (centres undefined)	-1	-4	0	2	3	-6	/	/
CN(C(=O)c1ccc(NC(=O)Cc2cccc(NC(=O)C3CCCN(C(=O)CCc4ccccc4)C3)c2)cc1)C1CCCC1 (centres undefined)	/	/	-1	-1	-1	-6	/	/
C(=C\c1ccccc1)/CN1CCN(c2ncnc3c2oc2ccccc23)CC1	-3	-2	15*	35*	1	0	23*	32*
Cc1ccc(Oc2coc3cc(OC(=O)c4cccs4)ccc3c2=O)cc1	-5	-5	2	48*	1	-6	/	44*
COc1ccc(N2CCN(C(=O)COC(=O)c3ccc(-n4nc(C)cc4C)cc3)CC2)cc1	/	/	7	43*	0	0	/	40*
SMILES	GSTO1 counter	Fam108B counter	LYPLA1 inh	LYPLA2 inh	PAD4 inh	PME-1 inh	LYPLA1 conf	LYPLA2 conf	others
CCOC(=O)CSc1nnc(CSc2nc3sc4c(c3c(=O)[nH]2)CCCC4)n1-c1ccccc1	-35	1	16*	77*	2	3	15*	80*
Cc1nc(C(=O)Nc2ccc(Cl)cc2)sc1C1(C)CC(c2cccc([N+](=O)[O-])c2)=NO1 (centres undefined)	-3	-2	-6	-4	3	-3	/	/
COc1cc(C(C2C(=O)CC(C)(C)CC2=O)C2C(=O)CC(C)(C)CC2=O)ccc1OC(C)=O	10	-2	-1	2	-3	3	/	/
O=C(c1ccc(Cl)cc1)N1CCC(O)(CSc2ccc(Cl)cc2)CC1	12	-1	2	33*	4	-4	/	29*
O=C(COc1ccc(Cl)cc1)N1CCN(c2ccc([N+](=O)[O-])c(N3CCOCC3)c2)CC1	4	3	68*	32*	1	3	75*	29*
CCOC(=O)N1CCC(N2C(=O)c3ccccc3C2Nc2cc(C)cc(C)c2)CC1 (centres undefined)	-3	-2	2	2	1	25	/	/
CCOC(=O)CC[C@H](NC(=O)Cn1cnc2c(SC)nc(N)nc21)C(=O)OCC	/	/	/	/	-4	/	/	/
COc1cccc2sc(Nc3nnc(-c4ccccc4Cl)o3)nc12	-28	5	4	-1	-5	22	/	/
COc1cccc(NC(=O)C2CC(=O)N(C)C(=Nc3cccc(F)c3)S2)c1 (centres undefined)	3	3	-7	5	-3	-2	/	/
COc1ccc(-n2nc(C(=O)NCC(=O)N3CCN(Cc4ccccc4)CC3)c3ccccc3c2=O)c(OC)c1	1	0	36*	79*	-5	2	39*	81*
